Hit rate of the full screen: of about 5,500 compounds, about 2,000 (36%) were called active. About 18% were inconclusive and are not listed. Cut-off read from the data, not from the text of the source: active = normalized growth mostly below about 0.91 (no sharp cut-off); inconclusive = no clear call, values can overlap the other calls; inactive = mostly above about 0.92. The list shows a part of the results.
Assay: chemical genetic growth profiling, strain panel (AID 1159580);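 note: tested at 20 µM; growth read once vehicle control cultures reached saturation at 30 °C; 1 = growth at the plate median or of vehicle wells; lower values mean less growth of the strain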
Conditions: growth OD

Measured: normalized growth

CCC(C(=O)O)c1ccccc1 (configuration not stated)
inactive: S. cerevisiae deletion strains, locus YJR075W, strain HOC1, active compounds read low 1 | S. cerevisiae deletion strains, locus YKL009W, strain mrt4, active compounds read low 1.01 | S. cerevisiae deletion strains, locus YKL068W, active compounds read low 0.976 | S. cerevisiae deletion strains, locus YKL085W, strain MDH1 (second series), active compounds read low 0.981 | S. cerevisiae deletion strains, locus YKL085W, strain MDH1, active compounds read low 0.981 | S. cerevisiae deletion strains, locus YKL160W, strain elf1, active compounds read low 0.996 | S. cerevisiae deletion strains, locus YKL190W, strain CNB1, active compounds read low 1.01 | S. cerevisiae deletion strains, locus YKR001C, strain vps1, active compounds read low 0.987 | S. cerevisiae deletion strains, locus YKR026C, strain gcn3, active compounds read low 0.99 | S. cerevisiae deletion strains, locus YKR091W, strain srl3, active compounds read low 0.99 | S. cerevisiae deletion strains, locus YLL001W, strain dnm1, active compounds read low 0.986 | S. cerevisiae deletion strains, locus YLL026W, active compounds read low 0.977 | S. cerevisiae deletion strains, locus YLL041C, strain sdh2, active compounds read low 1 | S. cerevisiae deletion strains, locus YLR027C, strain aat2, active compounds read low 1 | S. cerevisiae deletion strains, locus YLR039C, strain RIC1, active compounds read low 0.958 | S. cerevisiae deletion strains, locus YLR058C, strain SHM2, active compounds read low 1 | S. cerevisiae deletion strains, locus YLR102C, strain apc9, active compounds read low 0.995 | S. cerevisiae deletion strains, locus YLR113W, strain HOG1, active compounds read low 0.912 | S. cerevisiae deletion strains, locus YLR221C, strain rsa3, active compounds read low 0.992 | S. cerevisiae deletion strains, locus YLR258W, strain gsy2, active compounds read low 1 | S. cerevisiae deletion strains, locus YLR262C, strain YPT6 (second series), active compounds read low 1.01 | S. cerevisiae deletion strains, locus YLR262C, strain YPT6, active compounds read low 0.966 | S. cerevisiae deletion strains, locus YLR268W, strain sec22, active compounds read low 1.01 | S. cerevisiae deletion strains, locus YLR320W, strain mms22, active compounds read low 0.989 | S. cerevisiae deletion strains, locus YLR330W, strain CHS5, active compounds read low 1 | S. cerevisiae deletion strains, locus YLR342W, strain FKS1 (second series), active compounds read low 0.994 | S. cerevisiae deletion strains, locus YLR342W, strain FKS1, active compounds read low 0.998 | S. cerevisiae deletion strains, locus YLR357W, strain rsc2, active compounds read low 0.951 | S. cerevisiae deletion strains, locus YLR370C, strain arc18, active compounds read low 0.977 | S. cerevisiae deletion strains, locus YLR371W, strain rom2, active compounds read low 1.01 | S. cerevisiae deletion strains, locus YLR384C, strain iki3, active compounds read low 0.97 | S. cerevisiae deletion strains, locus YLR418C, strain cdc73, active compounds read low 1.03 | S. cerevisiae deletion strains, locus YML016C, strain PPZ1, active compounds read low 1 | S. cerevisiae deletion strains, locus YML032C, strain rad52, active compounds read low 0.997 | S. cerevisiae deletion strains, locus YML120C, strain ndi1, active compounds read low 0.979 | S. cerevisiae deletion strains, locus YML124C, strain tub3, active compounds read low 1 | S. cerevisiae deletion strains, locus YMR058W, strain fet3, active compounds read low 0.986 | S. cerevisiae deletion strains, locus YMR078C, strain ctf18, active compounds read low 0.996 | S. cerevisiae deletion strains, locus YMR125W, strain sto1, active compounds read low 0.977 | S. cerevisiae deletion strains, locus YMR129W, active compounds read low 0.992 | S. cerevisiae deletion strains, locus YMR205C, strain PFK2, active compounds read low 0.996 | S. cerevisiae deletion strains, locus YMR223W, strain ubp8, active compounds read low 1 | S. cerevisiae deletion strains, locus YMR231W, strain pep5, active compounds read low 0.992 | S. cerevisiae deletion strains, locus YMR263W, strain SAP30, active compounds read low 1.01 | S. cerevisiae deletion strains, locus YMR307W, strain GAS1, active compounds read low 1.07 | S. cerevisiae deletion strains, locus YNL067W, strain RPL9B, active compounds read low 1.03 | S. cerevisiae deletion strains, locus YNL071W, strain lat1, active compounds read low 0.989 | S. cerevisiae deletion strains, locus YNL128W, strain TEP1, active compounds read low 1.02 | S. cerevisiae deletion strains, locus YNL153C, strain GIM3, active compounds read low 1 | S. cerevisiae deletion strains, locus YNL183C, strain NPR1, active compounds read low 0.905 | S. cerevisiae deletion strains, locus YNL209W, strain ssb2, active compounds read low 0.989 | S. cerevisiae deletion strains, locus YNL233W, strain BNI4, active compounds read low 0.999 | S. cerevisiae deletion strains, locus YNL248C, strain rpa49, active compounds read low 0.984 | S. cerevisiae deletion strains, locus YNL250W, strain rad50, active compounds read low 0.975 | S. cerevisiae deletion strains, locus YNL271C, strain bni1, active compounds read low 0.988 | S. cerevisiae deletion strains, locus YNL298W, strain CLA4, active compounds read low 0.989 | S. cerevisiae deletion strains, locus YNL307C, strain MCK1, active compounds read low 0.999 | S. cerevisiae deletion strains, locus YNL322C, strain KRE1 (second series), active compounds read low 0.972 | S. cerevisiae deletion strains, locus YNL322C, strain KRE1, active compounds read low 1 | S. cerevisiae deletion strains, locus YNR049C, strain mso1, active compounds read low 1.01 | S. cerevisiae deletion strains, locus YNR052C, strain pop2, active compounds read low 0.99 | S. cerevisiae deletion strains, locus YOL006C, strain TOP1, active compounds read low 1.03 | S. cerevisiae deletion strains, locus YOL012C, strain htz1 2.17 | S. cerevisiae deletion strains, locus YOL147C, strain pex11, active compounds read low 0.998 | S. cerevisiae deletion strains, locus YOR001W, strain rrp6, active compounds read low 0.974 | S. cerevisiae deletion strains, locus YOR061W, strain CKA2, active compounds read low 1 | S. cerevisiae deletion strains, locus YOR069W, strain VPS5, active compounds read low 1 | S. cerevisiae deletion strains, locus YOR070C, strain gyp1, active compounds read low 0.976 | S. cerevisiae deletion strains, locus YOR080W, strain dia2, active compounds read low 0.984 | S. cerevisiae deletion strains, locus YOR083W, strain WHI5, active compounds read low 0.994 | S. cerevisiae deletion strains, locus YOR106W, strain vam3, active compounds read low 0.989 | S. cerevisiae deletion strains, locus YOR136W, strain idh2, active compounds read low 1.01 | S. cerevisiae deletion strains, locus YOR144C, strain elg1, active compounds read low 0.999 | S. cerevisiae deletion strains, locus YOR184W, strain ser1, active compounds read low 0.992 | S. cerevisiae deletion strains, locus YOR231W, strain MKK1, active compounds read low 0.951 | S. cerevisiae deletion strains, locus YOR265W, strain rbl2, active compounds read low 1 | S. cerevisiae deletion strains, locus YOR270C, strain vph1, active compounds read low 1.02 | S. cerevisiae deletion strains, locus YOR290C, strain snf2, active compounds read low 0.976 | S. cerevisiae deletion strains, locus YOR316C, strain cot1, active compounds read low 1 | S. cerevisiae deletion strains, locus YPL051W, strain arl3, active compounds read low 0.964 | S. cerevisiae deletion strains, locus YPL055C, strain LGE1, active compounds read low 1.03 | S. cerevisiae deletion strains, locus YPL078C, strain atp4, active compounds read low 0.974 | S. cerevisiae deletion strains, locus YPL106C, strain sse1, active compounds read low 0.97 | S. cerevisiae deletion strains, locus YPL240C, strain hsp82, active compounds read low 0.988 | S. cerevisiae deletion strains, locus YPL241C, strain CIN2, active compounds read low 1.01 | S. cerevisiae deletion strains, locus YPL256C, strain CLN2, active compounds read low 0.907 | S. cerevisiae deletion strains, locus YPR119W, strain clb2, active compounds read low 0.994 | S. cerevisiae deletion strains, locus YPR141C, strain kar3, active compounds read low 0.976 | S. cerevisiae deletion strains, locus YPR163C, strain tif3, active compounds read low 1 | S. cerevisiae deletion strains, locus YPR167C, strain met16, active compounds read low 0.999 | S. cerevisiae deletion strains, strain wtn01, active compounds read low 0.999 | S. cerevisiae strains, strain wild type, active compounds read low 1
